Screening data: PubChem BioAssay, National Center for Advancing Translational Sciences (NCATS)
VP16 counter: Gal4-VP16 reporter inhibition counter-screen | Drosophila S2 Gal4-VP16 UAS-luciferase, luminescence, 20 h | Potency, µM (titrated, usually from 53.6 µM), usual class: inhibitors | hit rate 3.5% among 310,000;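 note: Gal4-VP16 expression switched on by copper sulfate through the metallothionein promoter; nearly all actives have a fitted effect of over 50% in size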
HepG2 tox: kills HepG2 cells in TGF-b inhibitor counter-screen | hit rate 0.76% among 410,000 | Potency, µM (highest dose often 46.1 µM), most hits filed as cytotoxic | AID 588856 | HepG2 CAGA-GFP viability, ATP luminescence, 18 h
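CellTiter-Glo luminescence gave cytotoxicity after 18 hours at 37 degrees C. The cells were HepG2 CAGA-GFP in 1% FBS DMEM, stimulated with 500 pg/mL TGF-beta after compound addition. %Activity was normalised to no-cell wells (complete cell-killing) and DMSO (no toxicity), and curves were fitted and classified.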
RORgamma inh: inhibitors of mouse ROR gamma transcriptional activity | Drosophila S2 Gal4-RORgamma UAS-luciferase reporter, 20 h | Potency, µM (highest dose often 53.6 µM), usual class: inhibitors | hit rate 5.4% among 310,000 | AID 2551; note: nearly all actives have a fitted effect of over 60% in size
Target sequence (P51450 whole entry, looked up, the tested form may be a part): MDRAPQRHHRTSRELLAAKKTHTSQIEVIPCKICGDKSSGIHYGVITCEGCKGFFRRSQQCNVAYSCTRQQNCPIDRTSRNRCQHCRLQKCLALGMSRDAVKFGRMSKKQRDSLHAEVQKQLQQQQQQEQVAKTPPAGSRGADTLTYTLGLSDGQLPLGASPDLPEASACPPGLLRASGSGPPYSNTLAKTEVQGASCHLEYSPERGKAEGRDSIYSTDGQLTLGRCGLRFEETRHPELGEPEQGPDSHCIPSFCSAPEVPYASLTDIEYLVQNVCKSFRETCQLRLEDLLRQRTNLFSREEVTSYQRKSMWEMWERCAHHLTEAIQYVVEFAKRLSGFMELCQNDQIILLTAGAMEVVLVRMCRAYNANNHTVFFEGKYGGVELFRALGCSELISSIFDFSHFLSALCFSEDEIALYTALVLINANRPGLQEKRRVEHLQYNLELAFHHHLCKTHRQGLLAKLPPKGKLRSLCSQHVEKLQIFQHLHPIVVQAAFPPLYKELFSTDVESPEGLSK
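Luminescence from a UAS-regulated Photinus luciferase reporter in stably transfected Drosophila Schneider cells is measured; decreased signal marks ROR gamma inhibition. Fusion expression is induced by 700 uM copper sulfate for 20 hr.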
S2 tox: reduces viability in counter-screen for ATXN expression inhibitors; hit rate 0.49% among 400,000; S2 cells (HEK-293 line with an ATXN2-luciferase reporter) viability, CellTiter-Fluor protease fluorescence, 24 h; Potency, µM (highest dose often 56.7 µM), actives largely listed as cytotoxic; note: nearly all actives have a fitted effect of over 40% in size
TGFb SMAD3 inh: blocks TGF-b signaling; HepG2 CAGA-GFP TGF-b/SMAD3 reporter, GFP fluorescence, 18 h; TGF-beta stimulated, 500 pg/mL final; Potency, µM (doses to about 46.1 µM), usual class: inhibitors; hit rate 1.2% among 410,000; AID 588855; note: nearly all actives have a fitted effect of over 65% in size
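Inhibition was scored as loss of TGF-beta-induced (500 pg/mL final, 18 hours, 37 degrees C) GFP in HEPG2 cells carrying a CAGA-GFP reporter, in DMEM with 1% FBS. Well GFP was summed per cell; Activity was normalised to unstimulated and stimulated DMSO wells, then concentration-response fitting.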
ATXN2 expr inh: ATXN2 expression inhibition. HEK-293 ATXN2-luciferase reporter, luminescence, 24 h. AID 1745845. hit rate 0.72% among 360,000. Potency, µM (series often up to 57 µM), actives largely listed as inhibitors; note: nearly all actives have a fitted effect of over 55% in size
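ATXN2-luciferase reporter cells (luciferase flanked by upstream and downstream ATXN2 gene portions) were treated 24 h at 37 °C with compounds at up to 57 uM. SteadyGlo luminescence gave expression; GF-AFC fluorescence gave viability.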
Numbers stand for hits; – = inactive; ? = inconclusive; · = no result given; [ ] = dose if it differs, or a comment. Shown are actives, neighbours in structure and some others; about 6.1% of the full set was active somewhere. Calls come from the whole dose curve; as a rule, active = well fitted curve in the direction sought with a large enough effect; inconclusive = small, poorly fitted or top-dose-only effect, or another doubt; inactive = no such curve, though single readings can be large; an effect the other way counts as inactive or inconclusive.

SMILES	VP16 counter	HepG2 tox	RORgamma inh	S2 tox	TGFb SMAD3 inh	ATXN2 expr inh
Oc1cccc2c(CC(O)c3c[nH]c4ccccc34)ccnc12 (stereo not given)	·	–	·	·	?	·
CCC(=O)NCc1nc2ccccc2n1Cc1ccccc1	·	–	·	–	–	–
CCCCOc1ccc(/C=C/C2=CC(C)(C)NC(=S)N2)cc1OCC	1.8µM	–	0.79µM	–	–	–
C=CC[C@H](CC(=O)N(CCO)Cc1ccccc1)C(=O)N[C@H](COC(=O)[C@@H](CC=C)CC(=O)OC(C)(C)C)Cc1c[nH]c2ccccc12	·	–	·	13µM	?	22µM
Clc1ccc(OCCOCCOc2cccc3cccnc23)c(Br)c1	–	16µM	–[10 µM]	–	?	–
Cc1nn(C)c2c1c(C(F)(F)F)cc(=O)n2CC(=O)N1CCCCC1C (stereo not given)	·	–	·	–	–	–
CCOC(=O)c1cnc2c(ccc3ccccc32)c1Nc1cccc(C(F)(F)F)c1	·	–	·	–	–	–
COC(=O)Oc1ccc(/C=N/NC(=O)CN(c2ccccc2Cl)S(C)(=O)=O)cc1OC	–	–	0.0089µM	–	–	–
Fc1ccccc1/C=N/n1cc(-c2ccccc2)[nH]c1=S	8.9µM	–	1.4µM	–	–	–
O=C(NCc1ccncc1)c1cnn(-c2nccc(-c3cccs3)n2)c1C1CC1	·	·	·	–	·	·
Clc1ccc(CNc2ccc(CNc3ncn[nH]3)cc2)c(Cl)c1	13µM	–	?	?	–	–
COc1ccc(CNS(=O)(=O)c2cc3c(cc2Cl)N(C(C)=O)CCO3)cc1	·	–	·	·	–	·
Cc1cccc(-n2c(-c3ccncc3)n[nH]c2=S)c1C	–	–	–	–	?	–
COc1ccc(NC(=S)/N=C(\N)Nc2nc(C)c3ccccc3n2)cc1	4.5µM	–	1µM	?	?	–
Cc1cccc(/C=N/n2c(COc3ccccc3)n[nH]c2=S)c1	?	–	7.08µM	–	–	·
CCOc1ccc(/C=N/NC(=S)NC2CC3CC2C2C=CCC32)cc1 (stereo not given)	4.5µM	–	5µM	–	?	–
C#CC[N+]1(CC#Cc2ccccc2)CCCC1	–	–	–	–	–	–
CCCn1c(=O)c2sccc2n2c(CCCC(=O)N3CCN(c4cccc(C)c4C)CC3)nnc12	·	–	·	·	?	·
OC(c1ccc2c(c1)CN(Cc1cccc3nccnc13)CCO2)C1CCCCC1 (stereo not given)	·	·	·	–	·	·
COc1cc(NC(=S)Nc2ccccn2)cc(OC)c1OC	22µM	–	3.5µM	–	–	–
COc1ccccc1-c1noc(CCCC(=O)Nc2cccc(C(F)(F)F)c2)n1	·	–	·	?	13µM	?
Cc1cc(C)nc(Nc2cccc3ccccc23)n1	·	–	·	–	–	·
O=C(Nc1ccccc1OCc1cc(=O)n2ccccc2n1)Nc1ccccc1C(F)(F)F	·	–	·	·	–	·
C/C(=N\NC(=O)c1ccc2c(c1)OCO2)c1ccco1	?	–	?	–	–	–
O=C(NCc1cccc(F)c1)C1=Cc2cc(Br)ccc2OC1	·	–	·	?	?	?
SMILES	VP16 counter	HepG2 tox	RORgamma inh	S2 tox	TGFb SMAD3 inh	ATXN2 expr inh
CC[C@@H](C)[C@H]1O[C@]2(CC[C@@H]1C)C[C@@H]1C[C@H](C/C=C(/C)[C@H](O[C@@H]3C[C@H](OC)[C@H](O[C@@H]4C[C@H](OC)[C@@H](O)[C@H](C)O4)[C@H](C)O3)[C@@H](C)/C=C\C=C3CO[C@@H]4[C@H](O)C(C)=C[C@@H](C(=O)O1)[C@]34O)O2 (tested in a mixture with another compound)	–	·	–	·	·	·
Oc1ccc(N=Cc2ccc(-c3cccs3)s2)cc1	?	7.94µM	–	–	11.2µM	?
COc1ccc(NC(=S)Nc2cccc(C(F)(F)F)c2)c(C)c1	?	–	10µM	–	–	–[11.3 µM]
COc1ccc(C(=O)Nc2ccc(-c3n[nH]c(=S)o3)cc2)cc1	–	–	?	–	–	–
COc1ccc2nc(N/C(N)=N/C(=S)Nc3cccc(C)c3)nc(C)c2c1	4.5µM	–	3.5µM	–	–	–
Cc1ccc(Cl)cc1NC(=S)N(CCN(C)C)C(C)c1ccccn1 (stereo not given)	–	–	10µM	?	–	–
CCCCCCCCCCCCCCCC(C)C1=NCCN1 (stereo not given)	·	–	·	·	–	·
COC(=O)Oc1ccc(/C=N/NC(=O)CSCc2ccc(Cl)cc2)cc1OC	15.8µM	–	–	–	–	·
FC(F)C(F)(F)Oc1cccc(-c2n[nH]c(=S)n2Cc2ccccc2)c1	·	–	·	–	–	–
COc1ccc(-c2nc3ccccc3c(=O)n2N)cc1	–	–	–	–	–	–
N=c1ccn(CC(=O)c2ccc(-c3ccccc3)cc2)cc1	?	–	?	–	?	3µM
COC(=O)c1ccc(NC(=O)CC2C(=O)N(c3ccc(Cl)cc3)C(=O)N2Cc2cccs2)cc1 (stereo not given)	·	–	·	·	?	·
Cn1ccnc1SCC(=O)N(C1CCCCC1)C1CCCCC1	?	–	11µM	–	–	–
CC1CC(C)CN(C(=O)c2ccncc2)C1 (stereo not given)	–	–	–	–	–	–
O=C(NC(=S)N1CCN(c2ccccn2)CC1)c1ccccc1	4.47µM	–	2.24µM	–	–	–
O=S(=O)(Nc1nc(-c2sccc2Cl)cs1)c1cc(Cl)ccc1Cl	–	–	–	?	11µM	–
COc1cccc(/C=N/Nc2cc(-n3nc(C)cc3-c3ccccc3)ncn2)c1O	1µM	–	?	?	?	?
CCOC(=O)N1CCC(NC(=O)CSCc2nc(-c3ccc(OC)cc3)oc2C)CC1	–	–	–	?	–	–
COC(=O)C1=C(C)OC(N)=C(C#N)C1c1ccccc1 (stereo not given)	–	–	–	–	–	–
COc1cccc(CNC(=O)Cn2c(=O)oc3cc(S(=O)(=O)N4CCCC4)ccc32)c1	·	–	·	–	–	–
